Results as given in PubChem BioAssay AID1159580 (chemical genetic matrix, 2015).
Screen size: about 5,500 compounds; about 2,000 (36%) were called active. About 18% were inconclusive and are not listed. Cut-off read from the data, not from the text of the source: active = normalized growth mostly below about 0.91 (no sharp cut-off); inconclusive = no clear call, values can overlap the other calls; inactive = mostly above about 0.92. The list shows a part of the results.

Test: chemical genetic growth profiling, strain panel (AID 1159580);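 note: tested at 20 µM; growth read once vehicle control cultures reached saturation at 30 °C; 1 = growth at the plate median or of vehicle wells; lower values mean less growth of the strain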
Settings: growth OD

Measured: normalized growth

COc1c(C(C)C)oc2cc3oc(=O)ccc3cc12
active: S. cerevisiae deletion strains, locus YCL029C, strain bik1, active compounds read low 0.839 | S. cerevisiae deletion strains, locus YDL035C, strain GPR1, active compounds read low 0.749 | S. cerevisiae deletion strains, locus YDL074C, strain BRE1, active compounds read low 0.721 | S. cerevisiae deletion strains, locus YDL192W, strain arf1, active compounds read low 0.894 | S. cerevisiae deletion strains, locus YDR162C, strain NBP2, active compounds read low 0.826 | S. cerevisiae deletion strains, locus YDR318W, strain mcm21, active compounds read low 0.89 | S. cerevisiae deletion strains, locus YDR502C, strain sam2, active compounds read low 0.873 | S. cerevisiae deletion strains, locus YGL078C, strain dbp3, active compounds read low 0.911 | S. cerevisiae deletion strains, locus YGL086W, strain mad1, active compounds read low 0.883 | S. cerevisiae deletion strains, locus YGL248W, strain PDE1, active compounds read low 0.869 | S. cerevisiae deletion strains, locus YGR135W, strain pre9, active compounds read low 0.779 | S. cerevisiae deletion strains, locus YGR252W, strain gcn5, active compounds read low 0.55 | S. cerevisiae deletion strains, locus YHR030C, strain SLT2, active compounds read low 0.885 | S. cerevisiae deletion strains, locus YHR129C, strain ARP1, active compounds read low 0.901 | S. cerevisiae deletion strains, locus YHR200W, strain rpn10, active compounds read low 0.915 | S. cerevisiae deletion strains, locus YIL066C, strain RNR3, active compounds read low 0.801 | S. cerevisiae deletion strains, locus YJL095W, strain BCK1, active compounds read low 0.722 | S. cerevisiae deletion strains, locus YJR043C, strain POL32, active compounds read low 0.764 | S. cerevisiae deletion strains, locus YJR075W, strain HOC1, active compounds read low 0.877 | S. cerevisiae deletion strains, locus YKL009W, strain mrt4, active compounds read low 0.745 | S. cerevisiae deletion strains, locus YKR001C, strain vps1, active compounds read low 0.777 | S. cerevisiae deletion strains, locus YLR330W, strain CHS5, active compounds read low 0.874 | S. cerevisiae deletion strains, locus YLR342W, strain FKS1 (second series), active compounds read low 0.661 | S. cerevisiae deletion strains, locus YLR418C, strain cdc73, active compounds read low 0.703 | S. cerevisiae deletion strains, locus YML032C, strain rad52, active compounds read low 0.855 | S. cerevisiae deletion strains, locus YMR223W, strain ubp8, active compounds read low 0.9 | S. cerevisiae deletion strains, locus YMR263W, strain SAP30, active compounds read low 0.887 | S. cerevisiae deletion strains, locus YNL067W, strain RPL9B, active compounds read low 0.862 | S. cerevisiae deletion strains, locus YNL153C, strain GIM3, active compounds read low 0.859 | S. cerevisiae deletion strains, locus YNL233W, strain BNI4, active compounds read low 0.806 | S. cerevisiae deletion strains, locus YNL271C, strain bni1, active compounds read low 0.889 | S. cerevisiae deletion strains, locus YNL298W, strain CLA4, active compounds read low 0.802 | S. cerevisiae deletion strains, locus YNL307C, strain MCK1, active compounds read low 0.51 | S. cerevisiae deletion strains, locus YNR052C, strain pop2, active compounds read low 0.884 | S. cerevisiae deletion strains, locus YOR184W, strain ser1, active compounds read low 0.828 | S. cerevisiae deletion strains, locus YPL055C, strain LGE1, active compounds read low 0.755 | S. cerevisiae deletion strains, locus YPR163C, strain tif3, active compounds read low 0.769 | S. cerevisiae deletion strains, locus YPR167C, strain met16, active compounds read low 0.895 | S. cerevisiae deletion strains, strain wtn01, active compounds read low 0.887 | S. cerevisiae strains, strain wild type, active compounds read low 0.899
inactive: S. cerevisiae deletion strains, locus YBR021W, strain FUR4, active compounds read low 0.915 | S. cerevisiae deletion strains, locus YBR229C, strain ROT2, active compounds read low 0.987 | S. cerevisiae deletion strains, locus YDL101C, strain DUN1, active compounds read low 0.918 | S. cerevisiae deletion strains, locus YDL185W, strain tfp1, active compounds read low 0.933 | S. cerevisiae deletion strains, locus YDR101C, strain arx1, active compounds read low 0.929 | S. cerevisiae deletion strains, locus YDR388W, active compounds read low 0.935 | S. cerevisiae deletion strains, locus YEL061C, strain CIN8, active compounds read low 0.933 | S. cerevisiae deletion strains, locus YER110C, active compounds read low 0.914 | S. cerevisiae deletion strains, locus YER155C, strain BEM2, active compounds read low 0.972 | S. cerevisiae deletion strains, locus YER167W, strain BCK2, active compounds read low 0.921 | S. cerevisiae deletion strains, locus YHR079C, strain IRE1 (second series), active compounds read low 0.954 | S. cerevisiae deletion strains, locus YHR094C, strain hxt1, active compounds read low 0.967 | S. cerevisiae deletion strains, locus YIL073C, strain SPO22, active compounds read low 0.838 | S. cerevisiae deletion strains, locus YIL125W, strain kgd1, active compounds read low 0.971 | S. cerevisiae deletion strains, locus YIR030C, strain dcg1, active compounds read low 0.941 | S. cerevisiae deletion strains, locus YJL134W, strain LCB3, active compounds read low 0.983 | S. cerevisiae deletion strains, locus YJL168C, strain set2, active compounds read low 0.957 | S. cerevisiae deletion strains, locus YJL187C, strain SWE1 (second series), active compounds read low 0.883 | S. cerevisiae deletion strains, locus YKL068W, active compounds read low 0.965 | S. cerevisiae deletion strains, locus YKL085W, strain MDH1 (second series), active compounds read low 0.958 | S. cerevisiae deletion strains, locus YKL085W, strain MDH1, active compounds read low 0.958 | S. cerevisiae deletion strains, locus YLR039C, strain RIC1, active compounds read low 0.944 | S. cerevisiae deletion strains, locus YLR058C, strain SHM2, active compounds read low 0.932 | S. cerevisiae deletion strains, locus YLR102C, strain apc9, active compounds read low 0.946 | S. cerevisiae deletion strains, locus YLR262C, strain YPT6, active compounds read low 0.971 | S. cerevisiae deletion strains, locus YLR268W, strain sec22, active compounds read low 0.888 | S. cerevisiae deletion strains, locus YLR371W, strain rom2, active compounds read low 0.951 | S. cerevisiae deletion strains, locus YML016C, strain PPZ1, active compounds read low 0.958 | S. cerevisiae deletion strains, locus YML124C, strain tub3, active compounds read low 0.96 | S. cerevisiae deletion strains, locus YMR078C, strain ctf18, active compounds read low 0.945 | S. cerevisiae deletion strains, locus YMR307W, strain GAS1, active compounds read low 0.743 | S. cerevisiae deletion strains, locus YNL250W, strain rad50, active compounds read low 0.932 | S. cerevisiae deletion strains, locus YOL012C, strain htz1 1.16 | S. cerevisiae deletion strains, locus YOL147C, strain pex11, active compounds read low 0.935 | S. cerevisiae deletion strains, locus YOR061W, strain CKA2, active compounds read low 0.91 | S. cerevisiae deletion strains, locus YOR069W, strain VPS5, active compounds read low 0.967 | S. cerevisiae deletion strains, locus YOR136W, strain idh2, active compounds read low 0.943 | S. cerevisiae deletion strains, locus YOR144C, strain elg1, active compounds read low 0.963 | S. cerevisiae deletion strains, locus YOR316C, strain cot1, active compounds read low 0.957 | S. cerevisiae deletion strains, locus YPR119W, strain clb2, active compounds read low 0.957 | S. cerevisiae deletion strains, locus YPR141C, strain kar3, active compounds read low 0.952
